These results are taken from ChEMBL document CHEMBL3988442, “University of Dundee, Small-Polar-MMV Screening Library” (2021).

For some assays here: Potency and affinity values are given separately.

Parameters in all cases: scale not given: direction of the effect not stated beside the values
Test [1] deals with Protein translocase subunit SecA (Escherichia coli (strain K12)) (UniProt P10408). Nature of the test: Assay to Identify E. coli SecA ATPase Inhibitors. Type of test: functional. The conditions noted are these: 30 µM.
Chain of Protein translocase subunit SecA (Escherichia coli (strain K12)) (P10408 whole entry): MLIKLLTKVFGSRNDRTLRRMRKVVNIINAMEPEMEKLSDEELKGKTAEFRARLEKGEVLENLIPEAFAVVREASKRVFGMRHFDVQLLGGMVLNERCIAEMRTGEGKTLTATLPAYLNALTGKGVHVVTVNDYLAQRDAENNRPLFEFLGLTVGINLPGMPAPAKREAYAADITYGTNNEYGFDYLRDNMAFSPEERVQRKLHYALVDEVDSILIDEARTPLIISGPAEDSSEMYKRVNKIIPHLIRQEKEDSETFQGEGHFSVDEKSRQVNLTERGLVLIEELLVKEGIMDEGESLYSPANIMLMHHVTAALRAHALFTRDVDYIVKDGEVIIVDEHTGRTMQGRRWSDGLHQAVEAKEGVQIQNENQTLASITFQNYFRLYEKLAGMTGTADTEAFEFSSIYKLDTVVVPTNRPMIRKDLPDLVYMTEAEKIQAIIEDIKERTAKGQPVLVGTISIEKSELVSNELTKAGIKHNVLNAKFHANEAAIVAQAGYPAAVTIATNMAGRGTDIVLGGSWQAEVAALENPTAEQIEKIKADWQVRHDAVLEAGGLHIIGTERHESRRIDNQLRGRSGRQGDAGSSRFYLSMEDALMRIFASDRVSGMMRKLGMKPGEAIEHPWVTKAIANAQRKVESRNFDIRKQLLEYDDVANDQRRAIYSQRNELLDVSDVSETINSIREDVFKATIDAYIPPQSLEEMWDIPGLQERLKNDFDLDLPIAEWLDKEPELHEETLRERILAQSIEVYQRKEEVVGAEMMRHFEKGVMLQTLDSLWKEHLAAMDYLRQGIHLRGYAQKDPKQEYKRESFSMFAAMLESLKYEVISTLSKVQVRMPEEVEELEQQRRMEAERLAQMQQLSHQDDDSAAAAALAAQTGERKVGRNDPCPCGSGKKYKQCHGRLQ
Test [2] has as its target T1, Ubiquitin-activating enzyme e1, putative (Leishmania donovani (strain BPK282A1)) (UniProt E9BSI1).
T1 sequence (whole entry): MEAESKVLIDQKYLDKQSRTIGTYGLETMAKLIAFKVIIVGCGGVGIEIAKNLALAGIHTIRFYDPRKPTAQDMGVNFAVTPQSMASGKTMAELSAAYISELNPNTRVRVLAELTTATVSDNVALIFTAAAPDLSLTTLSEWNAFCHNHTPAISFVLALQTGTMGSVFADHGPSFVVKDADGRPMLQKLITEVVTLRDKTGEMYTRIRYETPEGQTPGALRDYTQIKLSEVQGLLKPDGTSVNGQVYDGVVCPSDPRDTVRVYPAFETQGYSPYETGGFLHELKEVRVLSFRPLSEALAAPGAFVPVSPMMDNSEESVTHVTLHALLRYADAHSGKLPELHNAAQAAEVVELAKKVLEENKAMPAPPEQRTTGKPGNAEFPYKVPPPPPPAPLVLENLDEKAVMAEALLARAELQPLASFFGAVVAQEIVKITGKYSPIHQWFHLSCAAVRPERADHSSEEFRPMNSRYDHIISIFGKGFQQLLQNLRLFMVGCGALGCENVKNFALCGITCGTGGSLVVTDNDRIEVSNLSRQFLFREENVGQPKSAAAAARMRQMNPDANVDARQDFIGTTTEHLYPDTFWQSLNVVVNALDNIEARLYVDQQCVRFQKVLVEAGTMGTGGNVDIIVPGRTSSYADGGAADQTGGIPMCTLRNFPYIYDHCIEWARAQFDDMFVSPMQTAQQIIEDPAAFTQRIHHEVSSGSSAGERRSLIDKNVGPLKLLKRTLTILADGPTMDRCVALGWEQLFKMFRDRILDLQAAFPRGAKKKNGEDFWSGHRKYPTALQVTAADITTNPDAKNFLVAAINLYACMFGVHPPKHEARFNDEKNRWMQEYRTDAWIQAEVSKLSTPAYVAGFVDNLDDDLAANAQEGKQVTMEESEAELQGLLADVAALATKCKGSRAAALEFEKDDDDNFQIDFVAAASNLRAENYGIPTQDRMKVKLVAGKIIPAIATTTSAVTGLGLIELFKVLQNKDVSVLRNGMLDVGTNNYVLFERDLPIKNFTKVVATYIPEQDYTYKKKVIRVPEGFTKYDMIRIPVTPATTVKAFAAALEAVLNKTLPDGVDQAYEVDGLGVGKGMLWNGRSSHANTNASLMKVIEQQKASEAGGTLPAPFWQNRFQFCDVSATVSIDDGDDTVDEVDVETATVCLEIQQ
The test is described as follows: Leishmania donovani Ubiquitin Activating Enzyme (LdE1). The conditions noted are these: 30 µM. Type of test: functional.

The target of test [3] is AMP-activated protein kinase, AMPK (Homo sapiens) (UniProt P54646+O43741+P54619+Q9UGJ0+Q9Y478+Q13131+Q9UGI9). The test is described as follows: AMP-dependent Kinase enzyme assay. An in vitro enzyme assay that detects ADP turnover that is directly proportional to AMPK activity. This uses naive AMPK that is activated during the assay with MK-8722. Type of test: functional. The conditions noted are these: 30 µM.

Test [4] deals with Sialic acid-binding Ig-like lectin 9 (Homo sapiens) (UniProt Q9Y336). The test is described as follows: Hs-Siglec9 ALPHAscreen SOP 20170721. The conditions noted are these: 10 µM.
Chain of Sialic acid-binding Ig-like lectin 9 (Homo sapiens) (Q9Y336 whole entry): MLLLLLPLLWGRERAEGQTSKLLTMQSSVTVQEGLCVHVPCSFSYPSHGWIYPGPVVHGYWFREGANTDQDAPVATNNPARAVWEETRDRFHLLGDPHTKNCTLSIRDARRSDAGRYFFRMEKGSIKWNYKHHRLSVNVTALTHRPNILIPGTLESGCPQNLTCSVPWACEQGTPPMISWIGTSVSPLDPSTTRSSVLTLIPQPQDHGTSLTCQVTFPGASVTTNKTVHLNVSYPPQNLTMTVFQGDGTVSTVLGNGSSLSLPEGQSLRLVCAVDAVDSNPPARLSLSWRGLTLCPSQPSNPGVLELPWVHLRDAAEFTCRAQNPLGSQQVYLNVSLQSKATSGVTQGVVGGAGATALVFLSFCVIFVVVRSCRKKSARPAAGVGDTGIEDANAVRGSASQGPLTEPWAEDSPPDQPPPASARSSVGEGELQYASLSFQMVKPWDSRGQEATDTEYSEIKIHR
The test system of another test is Trypanosoma cruzi. The test is described as follows: Trypanosoma cruzi phosphomannomutase and mannose-1-phosphate guanylyltransferase assay. Type of test: functional. The conditions noted are these: 10 µM.
For test [5], the target named is T2, Arginase-2, mitochondrial (Homo sapiens) (UniProt P78540).
T2 sequence (whole entry): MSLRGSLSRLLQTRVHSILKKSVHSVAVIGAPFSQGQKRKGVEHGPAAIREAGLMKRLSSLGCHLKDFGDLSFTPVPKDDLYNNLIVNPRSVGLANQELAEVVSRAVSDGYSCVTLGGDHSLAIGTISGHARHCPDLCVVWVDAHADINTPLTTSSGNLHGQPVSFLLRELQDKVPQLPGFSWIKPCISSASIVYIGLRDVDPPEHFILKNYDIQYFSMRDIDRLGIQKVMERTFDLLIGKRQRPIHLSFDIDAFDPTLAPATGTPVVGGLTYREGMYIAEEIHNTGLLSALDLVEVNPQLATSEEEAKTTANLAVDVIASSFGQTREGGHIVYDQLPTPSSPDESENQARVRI
The test is described as follows: in vitro enzyme assay to detect the production of urea directly proportional to the activity of Arginase II. Also: in the data most compounds retested in dose-response had high values. The format is functional. The conditions noted are these: 33.3 µM.

Test [6] addresses T3, Proteasome subunit beta (Trypanosoma cruzi) (UniProt O96673).
T3 sequence (whole entry): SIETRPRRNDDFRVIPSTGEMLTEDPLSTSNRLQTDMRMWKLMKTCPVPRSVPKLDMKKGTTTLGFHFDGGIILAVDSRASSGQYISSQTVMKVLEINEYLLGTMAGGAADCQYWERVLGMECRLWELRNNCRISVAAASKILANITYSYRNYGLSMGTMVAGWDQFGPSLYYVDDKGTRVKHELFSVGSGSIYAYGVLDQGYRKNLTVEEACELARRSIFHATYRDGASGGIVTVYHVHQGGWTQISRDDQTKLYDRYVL
Nature of the test: Trypanosoma cruzi proteasome chymotrypsin-like activity (TcProtChymo) assay. Also: in the data most compounds retested in dose-response had high values. Type of test: functional. The conditions noted are these: 9.37 µM.

A further test is filed under the species Homo sapiens. The test is described as follows: To identify inhibition of the IFN signalling (Jak-Stat) pathway via expression of an eGFP reporter gene under the control of an IFN-stimulated response element (ISRE) containing MxA promoter. Type of test: functional. The conditions noted are these: 30 µM.
Test [7] has as its target T4, Tyrosyl-tRNA synthetase, putative (Trypanosoma cruzi (strain CL Brener)) (UniProt Q4DSP6).
T4 sequence (whole entry): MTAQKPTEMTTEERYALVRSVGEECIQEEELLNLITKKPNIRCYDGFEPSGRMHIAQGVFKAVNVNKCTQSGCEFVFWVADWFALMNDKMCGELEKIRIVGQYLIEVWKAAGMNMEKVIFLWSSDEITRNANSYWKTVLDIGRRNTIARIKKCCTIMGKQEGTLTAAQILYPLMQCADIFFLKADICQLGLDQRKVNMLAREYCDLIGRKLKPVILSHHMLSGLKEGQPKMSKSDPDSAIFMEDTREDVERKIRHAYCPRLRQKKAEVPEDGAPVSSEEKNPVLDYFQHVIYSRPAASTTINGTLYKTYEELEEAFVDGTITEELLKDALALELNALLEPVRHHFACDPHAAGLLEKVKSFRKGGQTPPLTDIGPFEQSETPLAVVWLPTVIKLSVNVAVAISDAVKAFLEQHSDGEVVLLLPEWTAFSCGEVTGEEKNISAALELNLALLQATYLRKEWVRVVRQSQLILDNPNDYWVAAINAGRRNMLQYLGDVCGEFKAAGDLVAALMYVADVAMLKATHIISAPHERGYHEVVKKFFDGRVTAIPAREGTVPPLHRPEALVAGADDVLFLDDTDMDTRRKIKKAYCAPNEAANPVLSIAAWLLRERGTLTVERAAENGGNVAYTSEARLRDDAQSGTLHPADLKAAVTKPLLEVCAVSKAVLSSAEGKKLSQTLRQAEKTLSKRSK
The test is described as follows: Trypanosoma cruzi tyrosyl tRNA synthetase (TcYRS) _High Tyrosine SOP. Also: in the data most compounds retested in dose-response had high values. The format is functional. The conditions noted are these: 30 µM.

The target of test [8] is T4, Tyrosyl-tRNA synthetase, putative (Trypanosoma cruzi (strain CL Brener)). The test is described as follows: Trypanosoma cruzi tyrosyl tRNA synthetase (TcYRS) SOP. Type of test: functional. The conditions noted are these: 30 µM.
The target of test [9] is Chromo domain-containing protein 1 (Saccharomyces cerevisiae (strain ATCC 204508 / S288c) (Baker's yeast)) (UniProt P32657). The test is described as follows: ScCHD-1 Enzyme Inhibition Assay. Also: in the data most compounds retested in dose-response had high values. The conditions noted are these: 30 µM. The format is functional.
Chain of Chromo domain-containing protein 1 (Saccharomyces cerevisiae (strain ATCC 204508 / S288c) (Baker's yeast)) (P32657 whole entry, the tested form may be a part): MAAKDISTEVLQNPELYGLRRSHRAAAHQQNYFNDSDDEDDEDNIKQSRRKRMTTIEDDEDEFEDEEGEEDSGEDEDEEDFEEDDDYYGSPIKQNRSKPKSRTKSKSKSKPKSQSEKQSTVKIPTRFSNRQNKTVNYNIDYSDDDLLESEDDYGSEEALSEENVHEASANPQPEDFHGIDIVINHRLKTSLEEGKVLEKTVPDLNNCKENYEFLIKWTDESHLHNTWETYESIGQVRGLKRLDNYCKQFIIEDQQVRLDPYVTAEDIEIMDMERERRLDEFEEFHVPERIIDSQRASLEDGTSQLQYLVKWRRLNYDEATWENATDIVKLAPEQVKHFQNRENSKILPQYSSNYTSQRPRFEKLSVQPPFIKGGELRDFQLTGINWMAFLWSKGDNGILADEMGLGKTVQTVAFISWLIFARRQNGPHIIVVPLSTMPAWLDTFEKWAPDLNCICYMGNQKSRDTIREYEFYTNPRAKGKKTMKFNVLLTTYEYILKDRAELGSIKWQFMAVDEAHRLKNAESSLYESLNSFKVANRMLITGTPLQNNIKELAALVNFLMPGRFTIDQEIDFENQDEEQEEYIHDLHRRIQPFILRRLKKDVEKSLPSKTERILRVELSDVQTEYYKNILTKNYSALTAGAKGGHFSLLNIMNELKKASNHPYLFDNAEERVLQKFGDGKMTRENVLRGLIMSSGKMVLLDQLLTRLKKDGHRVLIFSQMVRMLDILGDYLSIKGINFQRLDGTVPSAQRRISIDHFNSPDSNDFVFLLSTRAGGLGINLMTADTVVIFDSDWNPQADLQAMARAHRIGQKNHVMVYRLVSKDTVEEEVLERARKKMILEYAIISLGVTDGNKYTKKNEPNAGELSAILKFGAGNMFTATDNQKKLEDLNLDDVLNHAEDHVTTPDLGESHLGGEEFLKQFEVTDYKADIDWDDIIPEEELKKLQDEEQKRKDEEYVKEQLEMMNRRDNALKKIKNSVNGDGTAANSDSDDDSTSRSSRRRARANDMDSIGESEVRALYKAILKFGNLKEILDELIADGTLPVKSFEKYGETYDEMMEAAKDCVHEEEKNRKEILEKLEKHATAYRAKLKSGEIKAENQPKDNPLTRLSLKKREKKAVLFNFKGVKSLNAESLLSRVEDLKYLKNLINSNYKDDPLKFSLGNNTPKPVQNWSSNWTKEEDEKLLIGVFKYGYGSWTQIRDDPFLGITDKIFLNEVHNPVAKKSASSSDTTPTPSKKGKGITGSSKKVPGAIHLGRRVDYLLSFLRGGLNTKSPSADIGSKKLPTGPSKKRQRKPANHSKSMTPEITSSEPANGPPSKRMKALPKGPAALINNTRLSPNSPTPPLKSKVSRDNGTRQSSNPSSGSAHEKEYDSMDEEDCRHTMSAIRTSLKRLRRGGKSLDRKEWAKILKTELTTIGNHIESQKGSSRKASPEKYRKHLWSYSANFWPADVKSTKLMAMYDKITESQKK

For `c1cnc(N2CCCC(NCc3cccc4c3OCCO4)C2)nc1` (stereo not given), the Percent Effect in test [1] was -0.886%; in test [2], -5.41%; in [3] it was -2.02%; in [4], -1.18%; in the test on Trypanosoma cruzi, 3.87%; in test [5], -4.81%. Besides, the Percent Effect was 7.21% in test [6]; 10.1% in the test filed under Homo sapiens; 4.43% in [7]; 3.7% in [8]; -2.9% in test [9].
Consider `CCc1nc2n(n1)CC(NCc1nc(C)ccc1O)CC2` (stereo not given), for which the Percent Effect in test [1] is -5.74%; in test [2], 7.89%; in [3], 1.61%; in test [4], 1.6%; with Trypanosoma cruzi it was 5.16%; in test [5] it was -2.37%. The Percent Effect is 5.85% in test [6]; -1.01% in the test listed under Homo sapiens; 0% in test [7]; 10.4% in test [8]; -1.98% in [9].
For `Cc1cnn(CC2CCCCN2CCC(=O)Nc2cc(C)on2)c1` (stereo not given), the Percent Effect in [1] was -4.7%; in [2], 3.8%; in test [3], -0.138%; in test [4], 0.417%; with Trypanosoma cruzi, 0.308%; in [5] it was -1.07%. In addition, the Percent Effect in [6] is 11.7%; in the test listed under Homo sapiens it was -10.4%; in [7] it was 1.04%; in [8], 12.7%; in test [9] it was -13.7%.
`O=C1CCCN1CC1CN(C(=O)CC2CCCC2)Cc2nccn2C1` (stereo not given): the Percent Effect in test [1] was -4.26%; in test [2], 7.79%; in test [3], 4.17%; in [4] it was 6.88%; in the test on Trypanosoma cruzi, -1.08%; in test [5], 0.645%. The Percent Effect is 11.7% in [6]; -6.04% in the test filed under Homo sapiens; 4.23% in test [7]; 11.5% in test [8]; -9.36% in test [9].
`COc1cccc(-n2c(C)cc(C(=O)NS(C)(=O)=O)c2C)c1`: the Percent Effect was -2.83% in [1]; 20.2% in [2]; -2.25% in test [3]; -3.1% in test [4]; -4.63% with Trypanosoma cruzi; 2.28% in test [5]. For the same compound, the Percent Effect in test [6] is 2.21%; in the test filed under Homo sapiens, 8.44%; in test [7], 6.4%; in test [8], 13.9%; in [9], -5.99%.
For `Cc1ccc(OCCCNC(=O)NC(C)c2nncn2C)cc1` (stereo not given), the Percent Effect in test [1] is -4.22%; in test [2], 13%; in test [3] it was 6.68%; in [4], -5.15%; in the test with Trypanosoma cruzi, 4.41%; in test [5], 4.42%. In addition, the Percent Effect is 8% in test [6]; -0.0367% in the test filed under Homo sapiens; 7.62% in test [7]; 18.8% in test [8]; -17.6% in test [9].
`CC(=O)NCCc1ccc(S(=O)(=O)N(CC(C)C)C(C)C)s1`: the Percent Effect was 3% in test [1]; 4.17% in [2]; 30.7% in test [3]; 4.43% in [4]; -6.9% with Trypanosoma cruzi; -0.883% in [5]. The Percent Effect in test [6] is 18.2%; in the test listed under Homo sapiens, 16.9%; in [7], -2.1%; in test [8], -5.13%; in test [9] it was 106%.
Regarding `CN(C)c1cc(CNC(=O)c2ccc(=O)[nH]n2)ccn1`, the Percent Effect in test [1] is -2.65%; in test [2], 18.2%; in [3] it was -1.88%; in [4], -14.6%; with Trypanosoma cruzi, 3.82%; in [5], -2.32%. Also, the Percent Effect in test [6] is 17.9%; in the test listed under Homo sapiens it was 4.06%; in test [7], 9.52%; in [8], 30.6%; in [9], -19.7%.
For the compound `COCCN(C)C(=O)Cn1cccc(OC)c1=O`, the Percent Effect is -0.736% in [1]; 5.48% in [2]; -9.15% in test [3]; 4.8% in test [4]; -8.53% in the test with Trypanosoma cruzi; 3.99% in test [5]. The Percent Effect in test [6] was 18.4%; in the test listed under Homo sapiens, 4.06%; in test [7], -3.12%; in test [8] it was -1.24%; in test [9] it was -2.41%.
Take `COCCCC1(CO)CCCN(CCS(C)(=O)=O)C1` (stereo not given): the Percent Effect in test [1] is -1.54%; in test [2] it was 0%; in test [3], 3.61%; in test [4] it was -1.71%; in the test on Trypanosoma cruzi it was 0%; in test [5], 1.36%. In addition, the Percent Effect in test [6] is 2.13%; in the test listed under Homo sapiens, -0.331%; in test [7], 2.15%; in [8], 5%; in test [9], 2.4%.
